# Reference: PubChem BioAssay AID493170 (National Center for Advancing Translational Sciences (NCATS), 2011)
# Results filed as inconclusive are left out. The source made the active and inactive calls. The call rests on the fitted dose curve; in most records, active means well fitted inhibition curve with a large enough effect; inconclusive means small, poorly fitted or top-dose-only effect, or effect the other way; inactive means flat fitted curve, though single readings scatter.
# Molecular target: Ubiquitin carboxyl-terminal hydrolase 2 (Homo sapiens) (UniProt O75604)
# Sequence (O75604 whole entry, looked up): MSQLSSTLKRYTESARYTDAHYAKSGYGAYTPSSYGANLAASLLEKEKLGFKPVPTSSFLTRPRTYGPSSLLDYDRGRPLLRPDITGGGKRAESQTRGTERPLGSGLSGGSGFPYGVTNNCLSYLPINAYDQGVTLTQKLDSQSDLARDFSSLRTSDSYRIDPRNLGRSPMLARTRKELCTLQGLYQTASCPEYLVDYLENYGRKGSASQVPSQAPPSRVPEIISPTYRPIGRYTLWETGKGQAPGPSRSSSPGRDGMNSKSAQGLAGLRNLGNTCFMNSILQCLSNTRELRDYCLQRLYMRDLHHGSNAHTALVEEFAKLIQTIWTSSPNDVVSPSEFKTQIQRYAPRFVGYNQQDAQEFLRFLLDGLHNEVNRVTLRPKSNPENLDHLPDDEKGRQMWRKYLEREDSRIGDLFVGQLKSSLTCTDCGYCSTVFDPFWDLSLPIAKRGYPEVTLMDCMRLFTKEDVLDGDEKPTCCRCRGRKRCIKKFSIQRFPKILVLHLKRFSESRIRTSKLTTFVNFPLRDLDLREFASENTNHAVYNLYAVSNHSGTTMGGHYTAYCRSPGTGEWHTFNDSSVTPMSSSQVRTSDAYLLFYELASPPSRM
# Assay: Ub-rhodamine 110 based assay for inhibitors Ubiquitin-specific Protease USP2a; further: nearly all actives have a fitted effect of over 50% in size
# Details: USP2a Ub-rhodamine110 cleavage, fluorescence; series mostly up to 38.3 µM; activity change, negative = inhibition: at the top concentration
# How it was run: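 5 nM USP2a preincubated with compounds for 30 min at RT in 20 mM Tris-HCl pH 8.0, 2 mM CaCl2, 2 mM beta-mercaptoethanol, 0.05% CHAPS. Cleavage of 150 nM Ub-rhodamine 110 read kinetically (Ex 485/Em 531) for 7 min.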
# On the % scale 0 is the no-effect control and ±100 the full control effect; potency means the concentration at half of the fitted maximal effect.
Compound,"activity change, negative = inhibition",Potency
CCOC(=O)N1CCN(C(=O)CN(c2ccc(Oc3ccccc3)cc2)S(C)(=O)=O)CC1,-6.74% (inactive),–
COC(=O)c1ccc(CSc2ncnc3ccccc23)o1,-6.12% (inactive),–
Cc1ccc(/C=C/S(=O)(=O)N2CCC(C(=O)O)CC2)cc1,1.06% (inactive),–
CCOc1ccc(-c2ccc(/C=C3/C(=N)N4C(C)=CSC4=NC3=O)o2)c([N+](=O)[O-])c1,–,7.94 µM (active)
Cc1ccc(N2CCN(C(=O)CCc3nc4ccccc4[nH]3)CC2)c(C)c1,-1.09% (inactive),–
O=C(NCCC1=CCCCC1)C1CCCN(S(=O)(=O)c2cnc[nH]2)C1 (centres undefined),-14.8% (inactive),–
O=c1oc2c(CN3CCCCC3)c(O)ccc2c2c1CCCCC2,3.64% (inactive),–
CC(C(=O)Nc1ccc(C(=O)O)c(O)c1)N1C(=O)/C(=C\c2ccco2)SC1=S (centres undefined),–,10 µM (active)
O=C(OCC1OC(n2ncc(=O)[nH]c2=O)C(OC(=O)c2ccccc2)C1OC(=O)c1ccccc1)c1ccccc1 (centres undefined),–,4.47 µM (active)
CCC(C)NC(=O)C1CN(S(=O)(=O)c2ccccc2)CCN1S(=O)(=O)c1ccccc1 (centres undefined),-7.74% (inactive),–
COc1ccc(NC(=O)CSc2nnc(-c3ccccc3Cl)n2Cc2ccco2)c(OC)c1,-3.93% (inactive),–
CCC(C(=O)Nc1nnc(-c2ccco2)s1)c1ccccc1 (centres undefined),-13.1% (inactive),–
N#CCC(=O)Nc1ccc(C(=O)OCC(=O)NCc2ccc3c(c2)OCO3)cc1,–,10 µM (active)
CCc1nnc(NC(=O)CSc2nccn2-c2cccc(C)c2)s1,-13.4% (inactive),–
COc1ccc(C(=O)N/C(=C\c2cccs2)C(=O)N2CCN(C)CC2)cc1OC,-5.24% (inactive),–
O=C(CNC(=O)c1ccco1)Nc1ccc(S(=O)(=O)N2CCCC2)cc1,-14.1% (inactive),–
CCOC(=O)c1[nH]c2ccc(OC)cc2c1NC(=O)CCN1CCCC(C)C1 (centres undefined),-9.84% (inactive),–
N#CNC(=Nc1cccc(F)c1)SCc1cccc(F)c1,-0.241% (inactive),–
CCn1c(CN2CCOCC2)nnc1SCC(=O)Nc1ccc(C(C)=O)cc1,-8.68% (inactive),–
O=C1/C(=C/C=C/c2ccco2)SC(=S)N1c1ccc(O)cc1,–,3.55 µM (active)

Compound,"activity change, negative = inhibition",Potency
CNc1sc(C(=O)c2ccc(F)cc2)c(N)c1-c1nc2ccccc2s1,-5.39% (inactive),–
Cc1nc2cc3ccccc3cc2c(=O)[nH]1,-20.4% (inactive),–
CC1CCCCC1NC(=O)CSCC(=O)O (centres undefined),0.809% (inactive),–
O=C1S/C(=C\C=C\c2ccco2)C(=O)N1c1ccc(O)cc1,–,8.91 µM (active)
CC1CCc2c(sc3nc(CN4CCOCC4)nc(NS(=O)(=O)c4cccc([N+](=O)[O-])c4)c23)C1 (centres undefined),–,10 µM (active)
COc1ccc(/C=N\NC(=O)c2cc(O)c(O)c(O)c2)cc1COc1ccc(C(=O)OCC(C)C)cc1,–,2.82 µM (active)
COc1ccc(CCNC(=O)Cc2cc(=O)[nH]c(=O)[nH]2)cc1OC,-4.19% (inactive),–
Nc1c(C(=O)Nc2ccc3c(c2)OCCO3)nnn1CCc1ccccc1,2.3% (inactive),–
COC1=CCC2([N+](=O)[O-])CN(CCO)CC1([N+](=O)[O-])C2 (centres undefined),3.44% (inactive),–
Cc1ccc(-c2c(C)n([O-])c3c([n+]2=O)CCC3)o1,-2.02% (inactive),–
NS(=O)(=O)c1ccc(NC(=O)CN2CCCCC2)cc1,0.599% (inactive),–
COC(=O)C1CCN(C(=O)COC(=O)CC(NC(N)=O)c2ccc(Cl)cc2)CC1 (centres undefined),-0.127% (inactive),–
O=c1[nH]c(=S)[nH]c2c1C(c1ccc(Br)cc1)c1c([nH]c(=S)[nH]c1=O)O2,–,11.2 µM (active)
CCCC(=O)Nc1ccc(N2CCN(C(=O)c3cc4ccccc4o3)CC2)cc1,-17.7% (inactive),–
CC(C)c1ccc2c(c1)c(SC(C)(C)C)c(CC(C)(C)C(=O)O)n2Cc1ccc(Cl)cc1,–,7.08 µM (active)
Cc1ccc(C2=[N+]([O-])C(C)N(O)C2(C)C)o1 (centres undefined),-1.97% (inactive),–
NC1=NC2(CCC(c3ccccc3)CC2)n2c(nc3ccccc32)N1 (centres undefined),-18.1% (inactive),–
CCOC(=O)c1c(C)c(C(=O)O)n(C)c1C,-0.886% (inactive),–
CCCCCc1ccc(OCCOCCn2c[n+](C)c3ccccc32)c(CCCCC)c1,-4.31% (inactive),–
